Experimental data reported in PubChem BioAssay AID651871 (Sanford-Burnham Center for Chemical Genomics, 2012).
Values joined by “and” are separate entries in the source; they are usually repeats but may differ in a detail not shown here. Equal entries are not always repeated.

system: H9c2; assay: protection of cardiomyocytes from stress damage, SAR follow-up, cell-based, panel, H9c2 and HL-1, ATP luminescence, set 2 (AID 651871); conditions: H9c2/HL-1 cardiomyocytes, 2-deoxyglucose stress, with 2-deoxyglucose; run 5, at 79 µM (top of the series);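 further: cells exposed to stressor for 2 h before ATP readout; reference of the scale not given here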

Row | Compound | activity (protection/inhibition)
1 | COc1ccc2c(c1OC)C(=O)N1c3ccccc3C(=O)N(Cc3cccc(Cl)c3Cl)C21 (stereo not drawn) | 88% and 69.1% and -5.13%
2 | CCOC(=O)c1cccc(NC(=O)CNC(=O)c2cc(-c3cc(OC)c(OC)c(OC)c3)nc3ccccc23)c1 | 97.3%
3 | COc1ccc2nc(-c3cc(OC)c(OC)c(OC)c3)cc(C(=O)NCC(=O)Nc3ccc(C(C)=O)cc3)c2c1 | 70.9%
